Test results from the supplement of paper PMC10849652.
Of roughly 7,900 targets only a part is listed; those with a hit were picked by preference. About 0.6% of all pairs of compound and target were hits.

Experiments:
Test in all cases: log2 fold change, soluble protein after heating vs DMSO (PISA); higher = thermal stabilisation; K562 cells, 10 uM, 30 min; active = over 0.2 and 3.5 SD of the protein, either way, in both replicates (recomputed)
[1] = compound: NC(=O)Nc1cc(-c2cccc(F)c2)sc1C(=O)N[C@H]1CCCNC1
Procedure, shortened: (§1)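 K562 cells at 2×10^6 cells/mL were exposed to 10 μM compound for 30 min, then aliquots were heated for 3 min across 48°C-58°C, pooled, and extracted in PBS containing 0.5% NP-40 at 4°C. The supernatant after 21,000xg for 90 min was taken as soluble protein and measured by TMTpro 16plex LC-MS/MS with channel sums equalised. Thermal stability is reported relative to control samples, with values from duplicates. Fold changes are given on a log2 scale.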

[2] = compound: NC(=O)c1cnc(N[C@@H]2CCCC[C@@H]2N)nc1Nc1cccc(-n2nccn2)c1
Procedure, shortened: as §1

[3] = compound: NC1(c2ccc(-c3nc4ccn5c(=O)[nH]nc5c4cc3-c3ccccc3)cc2)CCC1
Procedure, shortened: as §1

[4] = compound: NCC(=O)Nc1ccc(-n2nc(C(F)(F)F)cc2-c2ccc3c(ccc4ccccc43)c2)cc1
Procedure, shortened: as §1

entinostat = compound: Nc1ccccc1NC(=O)c1ccc(CNC(=O)OCc2cccnc2)cc1 [entinostat]
Procedure, shortened: as §1

citarinostat = compound: O=C(CCCCCCNC(=O)c1cnc(N(c2ccccc2)c2ccccc2Cl)nc1)NO [citarinostat]
Procedure, shortened: as §1

silmitasertib = compound: O=C(O)c1ccc2c(c1)nc(Nc1cccc(Cl)c1)c1ccncc12 [silmitasertib]
Procedure, shortened: as §1

[5] = compound: O=C1NC(=O)C(c2cnc3ccccn23)=C1c1cn2c3c(cc(F)cc13)CN(C(=O)N1CCCCC1)CC2
Procedure, shortened: as §1

[6] = compound: c1cc(OCCN2CCCCC2)cc(-c2n[nH]c3ccc(-c4nnc[nH]4)cc23)c1
Procedure, shortened: as §1

vorinostat = compound: O=C(CCCCCCC(=O)Nc1ccccc1)NO [vorinostat]
Procedure, shortened: as §1

Measured: log2 fold change

METAP1D (UniProt Q6UB28)
inactive: [1] 0.061 | [2] 0.252 | [3] -0.033 | [4] 0.073 | entinostat -0.071 | citarinostat 0.098 | silmitasertib 0.064 | [5] -0.099 | [6] -0.04

INTS5 (UniProt Q6P9B9)
inactive: [1] 0.015 | [2] -0.116 | [3] -0.079 | [4] -0.175 | entinostat 0.014 | silmitasertib -0.006 | [5] -0.076

MAPK14 (UniProt Q16539)
UniProt Q16539, sequence (Q16539 whole entry, looked up): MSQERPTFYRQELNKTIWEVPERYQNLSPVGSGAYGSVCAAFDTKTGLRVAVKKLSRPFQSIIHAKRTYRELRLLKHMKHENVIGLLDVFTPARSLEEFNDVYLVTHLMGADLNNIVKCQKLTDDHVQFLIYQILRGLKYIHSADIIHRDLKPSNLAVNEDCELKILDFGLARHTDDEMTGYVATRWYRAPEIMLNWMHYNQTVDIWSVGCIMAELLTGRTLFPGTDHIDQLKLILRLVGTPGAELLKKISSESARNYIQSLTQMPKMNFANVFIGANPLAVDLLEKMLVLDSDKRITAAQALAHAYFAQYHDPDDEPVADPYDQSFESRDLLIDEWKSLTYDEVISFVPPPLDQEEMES
inactive: [1] -0.019 | [2] -0.047 | [3] -0.136 | [4] -0.033 | entinostat 0.022 | vorinostat 0.027 | citarinostat 0.051 | silmitasertib 0.37 | [6] 0.058

MAN2B2 (UniProt Q9Y2E5)
inactive: [1] 0.063 | [2] -0.099 | [3] -0.262 | [4] 0.089 | entinostat -0.018 | citarinostat 0.089 | silmitasertib -0.029 | [5] -0.058 | [6] -0.005

IGFBP4 (UniProt P22692)
UniProt P22692, sequence (P22692 whole entry, looked up): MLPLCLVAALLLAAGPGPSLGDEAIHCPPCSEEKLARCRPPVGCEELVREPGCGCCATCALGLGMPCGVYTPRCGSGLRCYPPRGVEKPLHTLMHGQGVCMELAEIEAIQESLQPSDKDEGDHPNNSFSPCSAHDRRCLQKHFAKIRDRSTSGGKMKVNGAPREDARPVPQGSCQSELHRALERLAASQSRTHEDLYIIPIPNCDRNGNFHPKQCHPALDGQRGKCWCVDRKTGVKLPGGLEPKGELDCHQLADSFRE
inactive: [1] -0.019 | [2] 0.032 | [3] -0.011 | [4] -0.02 | entinostat 0.022 | vorinostat -0.017 | citarinostat -0.124 | silmitasertib 0.119 | [5] 0.044 | [6] 0.15

MARK2 (UniProt E9PC69)
inactive: [1] -0.513 | [2] -0.401 | [4] -0.213 | entinostat 0.101 | citarinostat 0.024 | [5] 0.082 | [6] -0.28

MED8 isoform 2 (UniProt Q96G25)
inactive: [1] 0.048 | [2] 0.2 | [3] 0.038 | [4] 0.303 | entinostat -0.107 | citarinostat 0.035 | silmitasertib 0.079 | [5] -0.043 | [6] -0.092

LUZP1 (UniProt Q86V48)
UniProt Q86V48, sequence (Q86V48 whole entry, looked up): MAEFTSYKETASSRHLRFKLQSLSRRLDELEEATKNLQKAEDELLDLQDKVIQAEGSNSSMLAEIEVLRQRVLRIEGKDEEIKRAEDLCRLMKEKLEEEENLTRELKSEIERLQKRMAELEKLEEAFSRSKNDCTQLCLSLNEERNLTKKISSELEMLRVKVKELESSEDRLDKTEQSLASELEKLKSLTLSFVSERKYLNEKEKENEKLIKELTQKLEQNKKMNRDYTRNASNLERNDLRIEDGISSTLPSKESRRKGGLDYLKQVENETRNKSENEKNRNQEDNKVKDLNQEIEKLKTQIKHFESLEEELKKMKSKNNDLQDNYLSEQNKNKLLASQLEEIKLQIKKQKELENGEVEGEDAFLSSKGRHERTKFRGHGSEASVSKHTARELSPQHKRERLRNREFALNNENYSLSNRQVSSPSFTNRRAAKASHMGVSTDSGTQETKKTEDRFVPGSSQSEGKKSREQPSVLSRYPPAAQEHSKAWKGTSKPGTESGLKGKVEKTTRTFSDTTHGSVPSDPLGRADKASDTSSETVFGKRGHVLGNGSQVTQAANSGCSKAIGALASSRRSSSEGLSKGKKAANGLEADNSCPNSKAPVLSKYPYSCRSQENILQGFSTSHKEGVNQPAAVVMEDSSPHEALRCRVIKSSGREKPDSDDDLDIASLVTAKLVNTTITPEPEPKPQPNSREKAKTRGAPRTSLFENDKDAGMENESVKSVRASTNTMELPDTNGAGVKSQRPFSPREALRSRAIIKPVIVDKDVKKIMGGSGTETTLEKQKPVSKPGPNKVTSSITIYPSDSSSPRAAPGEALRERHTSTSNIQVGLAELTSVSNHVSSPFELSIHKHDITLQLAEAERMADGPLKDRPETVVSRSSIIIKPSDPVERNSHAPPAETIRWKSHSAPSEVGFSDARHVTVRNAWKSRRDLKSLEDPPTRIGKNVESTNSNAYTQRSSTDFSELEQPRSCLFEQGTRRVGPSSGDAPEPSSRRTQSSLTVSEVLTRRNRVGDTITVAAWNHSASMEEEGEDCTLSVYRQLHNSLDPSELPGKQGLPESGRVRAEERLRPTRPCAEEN
inactive: [1] 0.055 | [2] 0.089 | [3] 0.087 | [4] 0.058 | entinostat -0.081 | vorinostat -0.119 | silmitasertib 0.114 | [5] 0.084

MED12 isoform 2 (UniProt Q93074)
inactive: [1] 0.022 | [2] -0.455 | [3] -0.191 | entinostat 0.066 | vorinostat 0.22 | citarinostat 0.181 | silmitasertib 0.016 | [5] -0.005 | [6] -0.311

LYN isoform 2 (UniProt P07948)
inactive: [1] 0.162 | [2] 0.014 | [4] -0.073 | entinostat -0.155 | [5] 0.082

LUM (UniProt P51884)
inactive: [1] -0.067 | [2] -0.108 | [4] -0.002 | entinostat -0.033 | citarinostat -0.042 | [5] 0.185 | [6] 0.47

MAP4K4 isoform 3 (UniProt O95819)
inactive: [1] -0.199 | [2] -0.154 | [3] -0.204 | [4] -0.013 | entinostat 0.07 | vorinostat 0.075 | citarinostat 0.044 | silmitasertib -0.024 | [6] -0.179

ITGA2B (UniProt P08514)
inactive: [1] 0.085 | [2] -0.222 | [4] -0.009 | entinostat -0.009 | [5] 0.02
active: vorinostat -0.495

KIF13A isoform 4 (UniProt Q9H1H9)
UniProt Q9H1H9, sequence (Q9H1H9 whole entry, looked up): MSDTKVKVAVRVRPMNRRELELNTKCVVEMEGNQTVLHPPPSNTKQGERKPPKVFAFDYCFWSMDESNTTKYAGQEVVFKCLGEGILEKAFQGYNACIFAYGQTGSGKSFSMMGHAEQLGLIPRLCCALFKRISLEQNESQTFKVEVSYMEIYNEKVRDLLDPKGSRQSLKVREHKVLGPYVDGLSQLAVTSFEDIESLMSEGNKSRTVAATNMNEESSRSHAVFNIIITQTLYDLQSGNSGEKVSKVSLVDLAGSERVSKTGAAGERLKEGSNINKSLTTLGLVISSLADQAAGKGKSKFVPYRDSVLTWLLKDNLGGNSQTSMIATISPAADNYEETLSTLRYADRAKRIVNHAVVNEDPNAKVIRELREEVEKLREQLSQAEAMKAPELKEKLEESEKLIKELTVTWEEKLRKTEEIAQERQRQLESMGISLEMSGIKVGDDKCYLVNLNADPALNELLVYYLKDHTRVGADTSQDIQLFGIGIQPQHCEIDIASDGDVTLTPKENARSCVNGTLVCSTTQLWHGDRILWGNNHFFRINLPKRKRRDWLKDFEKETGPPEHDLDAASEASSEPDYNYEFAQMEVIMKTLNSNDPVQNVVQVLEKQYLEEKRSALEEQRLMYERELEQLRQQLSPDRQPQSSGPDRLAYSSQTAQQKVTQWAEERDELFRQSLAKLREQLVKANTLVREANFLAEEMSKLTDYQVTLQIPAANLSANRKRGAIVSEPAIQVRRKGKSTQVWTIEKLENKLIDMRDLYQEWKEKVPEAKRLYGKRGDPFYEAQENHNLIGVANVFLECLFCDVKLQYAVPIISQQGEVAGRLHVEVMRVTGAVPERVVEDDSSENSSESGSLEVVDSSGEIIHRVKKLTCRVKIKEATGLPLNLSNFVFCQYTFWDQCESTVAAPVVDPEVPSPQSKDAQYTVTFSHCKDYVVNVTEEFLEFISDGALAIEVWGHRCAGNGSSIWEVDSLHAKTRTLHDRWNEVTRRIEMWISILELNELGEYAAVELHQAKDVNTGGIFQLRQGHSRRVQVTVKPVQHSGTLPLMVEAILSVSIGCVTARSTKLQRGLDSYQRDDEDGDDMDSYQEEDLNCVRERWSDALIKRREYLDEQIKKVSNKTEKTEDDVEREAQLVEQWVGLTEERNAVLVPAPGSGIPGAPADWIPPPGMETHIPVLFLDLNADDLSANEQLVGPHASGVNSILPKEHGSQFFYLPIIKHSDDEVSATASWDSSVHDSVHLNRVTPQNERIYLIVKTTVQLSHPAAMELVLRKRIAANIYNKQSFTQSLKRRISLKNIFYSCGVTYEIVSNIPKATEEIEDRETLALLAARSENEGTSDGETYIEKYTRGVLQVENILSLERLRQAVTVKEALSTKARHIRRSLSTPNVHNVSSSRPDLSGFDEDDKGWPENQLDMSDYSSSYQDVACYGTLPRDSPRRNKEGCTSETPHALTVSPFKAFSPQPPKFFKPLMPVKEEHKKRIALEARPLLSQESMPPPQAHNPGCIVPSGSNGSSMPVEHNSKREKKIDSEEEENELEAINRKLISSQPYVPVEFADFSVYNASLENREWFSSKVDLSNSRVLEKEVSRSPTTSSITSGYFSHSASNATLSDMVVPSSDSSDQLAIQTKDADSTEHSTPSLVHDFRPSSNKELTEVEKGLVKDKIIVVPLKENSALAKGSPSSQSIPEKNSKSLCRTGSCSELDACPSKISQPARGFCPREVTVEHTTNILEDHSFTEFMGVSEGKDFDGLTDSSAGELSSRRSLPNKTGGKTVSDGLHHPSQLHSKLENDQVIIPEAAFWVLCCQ
inactive: [1] -0.034 | [2] -0.165 | entinostat 0.303

MGRN1 isoform 2 (UniProt O60291)
inactive: [2] 0.11 | vorinostat -0.024

MAML1 (UniProt Q92585)
inactive: [1] 0.08 | [4] 0.088 | entinostat -0.104 | [5] 0.025

ITPRID2 (UniProt P28290)
inactive: [4] -0.059 | citarinostat -0.029 | [5] -0.208 | [6] 0.211

MARCHF3 (UniProt Q86UD3)
inactive: [1] 0.169 | entinostat -0.038 | citarinostat -0.133 | [5] -0.014 | [6] -0.26

MFSD8 (UniProt Q8NHS3)
UniProt Q8NHS3, sequence (Q8NHS3 whole entry, looked up): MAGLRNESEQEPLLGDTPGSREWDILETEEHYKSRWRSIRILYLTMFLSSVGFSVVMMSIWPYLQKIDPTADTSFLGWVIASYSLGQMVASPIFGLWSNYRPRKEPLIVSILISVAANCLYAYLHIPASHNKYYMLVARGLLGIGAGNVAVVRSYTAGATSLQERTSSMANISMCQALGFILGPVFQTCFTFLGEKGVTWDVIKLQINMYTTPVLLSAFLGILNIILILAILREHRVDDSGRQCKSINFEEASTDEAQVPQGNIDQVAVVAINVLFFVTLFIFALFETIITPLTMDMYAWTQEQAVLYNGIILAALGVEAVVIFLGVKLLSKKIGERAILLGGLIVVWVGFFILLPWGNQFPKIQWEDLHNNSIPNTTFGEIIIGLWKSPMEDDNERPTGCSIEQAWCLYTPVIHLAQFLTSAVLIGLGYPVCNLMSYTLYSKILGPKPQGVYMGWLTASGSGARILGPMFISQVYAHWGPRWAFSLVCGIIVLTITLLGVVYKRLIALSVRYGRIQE
inactive: [2] 0.02 | [3] -0.115 | [4] -0.076 | vorinostat -0.008 | citarinostat -0.003 | silmitasertib 0.069 | [5] -0.007 | [6] -0.129

MBLAC1 (UniProt A4D2B0)
inactive: [2] -0.031 | [3] -0.179 | [4] 0.242 | vorinostat -0.021 | citarinostat 0.01 | silmitasertib -0.082 | [6] -0.067

LIN52 (UniProt Q52LA3)
inactive: [3] 0.294 | silmitasertib -0.045

JAK3 (UniProt P52333)
inactive: [1] 0 | [3] -0.045 | [4] -0.102 | entinostat -0.019 | vorinostat -0.048 | silmitasertib -0.003 | [5] 0.002

LEPROT (UniProt O15243)
UniProt O15243, sequence (O15243 whole entry, looked up): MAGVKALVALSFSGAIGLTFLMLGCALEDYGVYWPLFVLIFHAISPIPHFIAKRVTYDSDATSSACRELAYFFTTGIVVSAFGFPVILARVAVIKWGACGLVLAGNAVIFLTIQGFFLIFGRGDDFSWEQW
inactive: [2] -0.161 | [3] -0.088 | vorinostat -0.142 | citarinostat 0.125 | silmitasertib 0.005 | [5] 0.261 | [6] -0.072

ILF3 (UniProt Q12906)
inactive: [1] 0.013 | [3] 0.331 | entinostat 0.058 | citarinostat -0.134 | silmitasertib 0.181 | [5] 0.174 | [6] -0.218

KCNK5 (UniProt O95279)
inactive: [1] -0.066 | [3] 0.16 | entinostat 0.031 | vorinostat -0.102 | citarinostat 0.198 | silmitasertib 0.093 | [5] 0.004 | [6] 0.005

MAP4K4 isoform 6 (UniProt O95819)
inactive: [1] 0.332 | [3] 0.009 | [4] 0.228 | entinostat 0.237 | citarinostat 0.114 | silmitasertib -0.202 | [6] 0.143

ING5 (UniProt Q8WYH8)
inactive: [3] -0.042 | citarinostat 0.115 | silmitasertib -0.013 | [6] -0.008

MFSD12 isoform 3 (UniProt Q6NUT3)
inactive: [1] 0.073 | [2] -0.159 | entinostat -0.067 | vorinostat 0.11 | citarinostat 0.1 | [6] -0.162

KIZ (UniProt Q2M2Z5)
inactive: [2] -0.067 | vorinostat 0.137 | citarinostat -0.094 | [6] 0.045

IPP (UniProt Q9Y573)
inactive: [2] 0.047

KMT5A (UniProt Q9NQR1)
inactive: [1] 0.069 | entinostat -0.258 | vorinostat 0.096

MCM10 (UniProt Q7L590)
inactive: [3] 0.002 | [4] -0.085 | entinostat 0.224 | vorinostat 0.021 | citarinostat 0.143 | silmitasertib -0.129 | [5] 0.134 | [6] 0.107
active: [1] 0.522

MAP2K5 (UniProt Q13163)
inactive: [2] -0.025

LRRFIP1 isoform 4 (UniProt Q32MZ4)
inactive: [2] 0.04 | vorinostat -0.062 | [5] -0.019

MAGEA8 (UniProt P43361)
inactive: [2] -0.135 | [4] 0.034 | vorinostat -0.063 | citarinostat 0.012 | [6] -0.008

KXD1 (UniProt Q9BQD3)
UniProt Q9BQD3, sequence (Q9BQD3 whole entry, looked up): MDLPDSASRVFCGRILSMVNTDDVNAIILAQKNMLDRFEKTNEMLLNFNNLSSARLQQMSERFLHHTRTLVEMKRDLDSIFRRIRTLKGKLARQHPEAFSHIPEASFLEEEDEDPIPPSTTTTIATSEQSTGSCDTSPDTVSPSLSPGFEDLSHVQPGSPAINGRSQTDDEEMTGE
inactive: [2] -0.091 | [3] -0.237 | [4] -0.021 | vorinostat -0.046 | citarinostat 0.042 | silmitasertib -0.113 | [5] 0.131 | [6] -0.055

LOX (UniProt P28300)
inactive: [3] -0.086 | silmitasertib 0.187

MAP4K2 (UniProt Q12851)
inactive: entinostat 0.145 | citarinostat 0.116 | [6] -0.22
active: [1] 0.827

LAMP2 isoform 2 (UniProt P13473)
inactive: [2] -0.1 | [3] -0.321 | [4] -0.132 | vorinostat -0.113 | citarinostat 0.061 | silmitasertib 0.003 | [5] 0.027 | [6] -0.275

LAPTM4B (UniProt Q86VI4)
inactive: [1] -0.109 | [3] 0.116 | entinostat -0.126 | vorinostat -0.064 | citarinostat 0.092 | silmitasertib 0.025 | [6] -0.178

LSR isoform 3 (UniProt Q86X29)
UniProt Q86X29, sequence (Q86X29 whole entry, looked up): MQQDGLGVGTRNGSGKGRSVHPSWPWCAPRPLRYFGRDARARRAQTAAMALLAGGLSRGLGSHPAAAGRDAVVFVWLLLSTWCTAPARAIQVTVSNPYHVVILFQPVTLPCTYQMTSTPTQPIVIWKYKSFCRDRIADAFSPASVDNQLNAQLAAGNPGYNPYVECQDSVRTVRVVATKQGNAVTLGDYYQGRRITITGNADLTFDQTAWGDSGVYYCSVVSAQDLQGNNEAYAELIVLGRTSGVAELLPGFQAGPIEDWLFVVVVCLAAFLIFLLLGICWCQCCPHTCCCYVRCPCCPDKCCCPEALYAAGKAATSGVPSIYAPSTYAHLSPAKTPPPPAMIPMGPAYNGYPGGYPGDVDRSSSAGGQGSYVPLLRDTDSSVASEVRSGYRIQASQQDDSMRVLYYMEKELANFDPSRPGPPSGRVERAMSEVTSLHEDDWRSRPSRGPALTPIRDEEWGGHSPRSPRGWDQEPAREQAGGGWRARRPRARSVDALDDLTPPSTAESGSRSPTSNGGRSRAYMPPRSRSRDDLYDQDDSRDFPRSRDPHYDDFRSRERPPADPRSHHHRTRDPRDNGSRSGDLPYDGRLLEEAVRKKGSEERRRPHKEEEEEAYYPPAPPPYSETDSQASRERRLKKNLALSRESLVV
inactive: [1] -0.531 | [3] -0.327 | entinostat -0.134 | silmitasertib 0.062

MCOLN3 (UniProt Q8TDD5)
inactive: [3] -0.254 | vorinostat 0 | citarinostat 0.095 | silmitasertib 0.083 | [6] 0.159

LSR (UniProt M0QZL9)
inactive: [1] -0.508 | [4] -0.095 | entinostat -0.406 | [5] -0.074

IKZF1 isoform 2 (UniProt Q13422)
inactive: [1] 0.06 | [3] -0.109 | [4] 0.036 | entinostat -0.006 | silmitasertib 0.063

MAPK7 (UniProt Q13164)
inactive: [2] -0.25 | vorinostat -0.069 | [5] 0

KIF1B isoform 3 (UniProt O60333)
inactive: [3] -0.073 | [4] -0.389 | citarinostat 0.043 | silmitasertib -0.057 | [6] -0.55

MAPK11 (UniProt Q15759)
inactive: vorinostat 0.033

LRFN1 (UniProt Q9P244)
inactive: [1] -0.14 | [4] -0.166 | entinostat 0.133 | citarinostat -0.06 | [5] 0.036 | [6] 0.716

IGFBP6 (UniProt P24592)
inactive: [2] -0.079 | [4] -0.13

LRRCC1 (UniProt Q9C099)
inactive: [2] -0.041

MED29 (UniProt Q9NX70)
inactive: [2] 0.05 | [3] 0.029 | silmitasertib 0.133

IKZF1 (UniProt R9R4D9)
inactive: vorinostat -0.181

MAPRE3 isoform 2 (UniProt Q9UPY8)
inactive: [2] -0.033
